aSyn 5UTR act – Activators via SNCA 5'UTR binding, MLPCN | 300,000 tested, 7.1% active | alpha-synuclein 5'UTR reporter, activators screen | activity score, % (tested at 7.5 µM), hits read low; in the data active = activity score below about -60%
Large screens that a line does not name were inactive. Many of the other results were omitted from the sample, so hits are more common in it than they were.

O=C(Nc1ccc2oc(-c3ccncc3)nc2c1)c1ccccc1F	aSyn 5UTR act -135
Nc1nc(-c2ccc(-c3ccccc3)cc2)cs1	aSyn 5UTR act -185.8
CN(C)C=Nc1ccc2nc3c(cc2c1)[nH]c1ccccc13	aSyn 5UTR act -233
O=C(C1=NN[C@@H]2C(=O)N(c3cccc(F)c3)C(=O)[C@H]12)c1ccc2ccccc2n1	aSyn 5UTR act -79
CC(=O)c1cc(NC(=O)c2ccc(C)cc2)c(=O)oc1/C=C/N(C)C	aSyn 5UTR act -78
O=C(N/N=C/c1ccc([N+](=O)[O-])cc1)c1[nH]ncc1Br	aSyn 5UTR act -68.0
Cc1cc(C)c(S(C)(=O)=O)c(S(=O)(=O)c2ccc(Cl)cc2)n1	aSyn 5UTR act -87
CC(/C=N/NC(=O)c1ccc2nc(C)[nH]c2c1)=C\c1ccccc1	aSyn 5UTR act -67
Clc1ncccc1-c1nc2ccccc2s1	aSyn 5UTR act -149
COC(=O)c1ccc(COc2cc(C)ccc2C)o1	aSyn 5UTR act -148.7
C=CCn1c(C)cc(C(=O)COc2nncc3ccccc23)c1C	aSyn 5UTR act -123
C=CCOc1ccc(C(=O)NC2CCCCC2)cc1	aSyn 5UTR act -161
CCn1c(C)nc2cc(C(=O)NNC(=S)Nc3ccccc3OC)ccc21	aSyn 5UTR act -74
COC(=O)c1ccc(/C(O)=C(\C#N)c2nc3ccccc3s2)cc1	aSyn 5UTR act -149.9
COc1ccc2o/c(=N/NC(=O)c3cccs3)c(C(N)=O)cc2c1	aSyn 5UTR act -157
Cc1cc(C)c2c(N)c(C(=O)N/N=C/c3cccnc3)sc2n1	aSyn 5UTR act -128.3
Cc1cc(C(=O)COC(=O)C2=COCCO2)c(C)n1-c1cccc(F)c1	aSyn 5UTR act -156.1
N#CCC(=O)N/N=C/c1ccc(OCc2ccccc2)cc1	aSyn 5UTR act -66.5
COc1ccc(CNC(=O)CN(c2cc(C)cc(C)c2)S(=O)(=O)c2c(C)[nH]c(=O)[nH]c2=O)cc1	aSyn 5UTR act -81
COc1ccc(NC(=O)/C(C#N)=C\c2cc(C)n(-c3ccc4c(c3)OCO4)c2C)cc1	aSyn 5UTR act -107.0
Nc1nonc1-n1nnc(C(=O)N/N=C/C=C/c2ccccc2)c1CSC1=NCCS1	aSyn 5UTR act -79.8
c1coc(-c2nc(-c3ccncc3)no2)c1	aSyn 5UTR act -122.4
CC(=O)N1CCc2c(sc(NC(=O)C3COc4ccccc4O3)c2C(N)=O)C1 (configuration not stated)	aSyn 5UTR act -73.7
CCOC(=O)c1ccccc1NC(=O)CSc1ccc(-c2ccccn2)nn1	none
O=C(Nc1ccccc1)N1CC=C(c2ccccc2)CC1	aSyn 5UTR act -177
COc1ccc(N2C(=O)c3ccccc3NC23CCCC3)cc1	aSyn 5UTR act -90
N#Cc1cnn(-c2ncnc3sc(-c4ccccc4)cc23)c1N	aSyn 5UTR act -65
O=C(Nc1nc2ccccc2s1)c1ccc(N2CCCCC2)c([N+](=O)[O-])c1	aSyn 5UTR act -66.9
Cc1nc2ccc(NC(=O)NCCO)cc2s1	aSyn 5UTR act -63.9
Cc1cc2ccccn2c1C(=S)NC(=O)c1ccccc1	aSyn 5UTR act -82
O=C(NCc1cccnc1)NC1(C(F)(F)F)Oc2ccccc2O1	aSyn 5UTR act -66
O=C(Oc1ccc2ccc(O)cc2c1)c1ccccc1Cl	aSyn 5UTR act -128
COc1c(OC(C)=O)ccc(/C=C/c2ccc3ccccc3n2)c1[N+](=O)[O-]	aSyn 5UTR act -209
O=C(Nc1ccc(CN2CCOCC2)cc1)c1ccc(Br)o1	aSyn 5UTR act -104
CCOC(=O)c1ccc(NC(=O)N2CCCCC2)cc1	aSyn 5UTR act -92
CCN(CC)c1ccc(/C=N/NC(=O)c2ccccn2)cc1	aSyn 5UTR act -125.3
COCc1cc(C)nc(SCC(=O)Nc2ccc3c(c2)OCO3)c1C#N	aSyn 5UTR act -70.4
COc1ccc(Nc2ccc([N+](=O)[O-])cn2)cc1	aSyn 5UTR act -120
Cc1cccc(/C=N/c2sc3c(c2C#N)CCN(Cc2ccccc2)C3)c1O	aSyn 5UTR act -74
CN1C(=O)/C(=C2\SC(=S)N(CCCCCC(=O)O)C2=O)c2ccccc21	aSyn 5UTR act -67
c1ccc(-c2noc(C3CCCCC3)n2)nc1	aSyn 5UTR act -82
N#Cc1c(N2CCCC(O)C2)nc(N)c2c(N)nc3c(c12)CC(=O)N3C12CC3CC(CC(C3)C1)C2 (configuration not stated)	aSyn 5UTR act -232
CNC(=O)c1[nH]nc2c1CCc1cc(OC)ccc1-2	aSyn 5UTR act -105.3
COc1ccc(-c2cc3cc(OC)c(OC)cc3c(C)n2)cc1	aSyn 5UTR act -105.4
CC1Sc2ccc(C(=O)OCc3ccccc3Cl)cc2NC1=O (configuration not stated)	aSyn 5UTR act -147
Cc1ccc(/C(N)=N/OC(=O)CCCc2ccccc2)cc1	aSyn 5UTR act -68
Nc1ccc2oc(-c3ccccc3Cl)cc(=O)c2c1O	aSyn 5UTR act -63
Cc1nc(-c2ccccn2)sc1C(=O)Nc1ccc(F)cc1F	aSyn 5UTR act -127
COCCn1c(C)cc(C(=O)COC(=O)c2ccc3ncsc3c2)c1C	aSyn 5UTR act -150.8
Cc1ccc(C)c(NC(=O)N2CCc3ccccc3C2)c1	aSyn 5UTR act -66.9
Cc1nc(SCc2ccc(OCCC(C)C)cc2)n[nH]1	aSyn 5UTR act -71
O=c1c2ccccc2oc2cc(C#Cc3ccccn3)ccc12	aSyn 5UTR act -67
CCOc1ccc(OCc2cccc(C(=O)N3CCOCC3)c2)cc1	none
Cc1ccc(Nc2nc(Cl)c(C=O)s2)cc1Cl	aSyn 5UTR act -115
OC(COc1ccc2cc(Br)ccc2c1)CN1CCCC1 (configuration not stated)	aSyn 5UTR act -96.8
COc1ccc(Cc2nc(-c3ccncc3)no2)cc1	aSyn 5UTR act -79
c1ccc(CSc2nnc(-c3cccs3)o2)cc1	aSyn 5UTR act -170
CSCC[C@@H](C(=O)Nc1ccc2c(c1)OCCO2)N1Cc2ccccc2C1=O	aSyn 5UTR act -85
O=C(/C=C/Nc1ccc(F)c(Cl)c1)c1ccccc1	aSyn 5UTR act -211
c1ccc(-c2n[nH]c(-c3ccccn3)n2)nc1	aSyn 5UTR act -63
Nc1nn(-c2ccccc2)nc1C(=O)OCc1ccccc1	aSyn 5UTR act -62.5
Brc1cccc(-c2n[nH]c(-c3ccccc3)n2)c1	aSyn 5UTR act -77
CCOc1ccc(N=c2scc(-c3ccccc3)n2CCO)cc1	aSyn 5UTR act -104
O=C(Nc1ccc(F)cc1)c1ccc2nc[nH]c2c1	aSyn 5UTR act -82
Cc1ccc(NC(=O)NCCCN2CCCC2=O)cc1Cl	aSyn 5UTR act -66
O=C(NC1CCCCC1)c1ccc(S(=O)(=O)c2ccccc2Cl)c([N+](=O)[O-])c1	aSyn 5UTR act -95
COC(=O)c1ccc(COc2ccc(C)c(C)c2)o1	aSyn 5UTR act -198.4
O=C(N/N=C/C(Br)=C\c1ccccc1)c1cccs1	aSyn 5UTR act -318
O=C(CCSc1ccc(Cl)cc1)N1CCOCC1	aSyn 5UTR act -69
COc1cccc([C@@H]2Oc3ccc(OC)cc3C(=O)[C@H]2O)c1	aSyn 5UTR act -138.4
COCCn1c(C)cc(/C=C2/SC(=O)N(C(C)C(=O)OC)C2=O)c1C (configuration not stated)	aSyn 5UTR act -153.5
COc1cccc2oc(-c3ccco3)cc(=O)c12	aSyn 5UTR act -94
Cn1cc(C(=O)N/N=C/c2cccs2)c2ccccc21	aSyn 5UTR act -181.0
O=C(Nc1ccc(N2CCOCC2)c(Cl)c1)c1ccccc1Cl	aSyn 5UTR act -66
Cc1c(Cl)ccc2c(C(=O)NC(C)c3ccncc3)cc(-c3ccncc3)nc12 (configuration not stated)	aSyn 5UTR act -67.3
CCOC(=O)c1cnn(-c2ncnc3sc4c(c23)CCC4)c1N	aSyn 5UTR act -74.5

High-throughput results deposited in PubChem by Broad Institute.
